Experimental data as given in the supplement of paper PMC9950053.
Structures can show the parent of a compound that is named as a salt.

tested on: Danio rerio larvae (5 dpf); test: habituation (activity change first vs second 5 min of 1-s interval sound, period 17) minus DMSO control (percentage points); higher = larger habituation measure than DMSO larvae; settings: 10 µM; exposure time: 3 h pre-incubation + 3 h imaging
Experimental: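 Wild-type 5 dpf zebrafish larvae (n=48 per drug, 96-well plates, 28.5 °C) were exposed to Tocris FDA-approved library compounds at 10 µM (0.1% DMSO) for 3 h before and 3 h during imaging. Images were taken every 6 s during visual (moving coloured lines) and acoustic stimuli, and larvae were tracked with the DeepLabCut-based Z-LaP Tracker. Each behavioural measure is the treated-group mean minus the DMSO vehicle control mean (n=844), in percentage points. This mapping covers compounds with 4-character plate codes.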

| SMILES | habituation |
| --- | --- |
| O=c1[nH]c2ccccc2n1C1CCN(CCCC(c2ccc(F)cc2)c2ccc(F)cc2)CC1 [Pimozide] | -10.2 |
| C=C1C[C@@H]2[C@H](CC[C@]3(C)C(=O)CC[C@@H]23)[C@@]2(C)C=CC(=O)C=C12 [Exemestane] | -2.71 |
| C=CCN1C[C@H](C(=O)N(CCCN(C)C)C(=O)NCC)C[C@@H]2c3cccc4[nH]cc(c34)C[C@H]21 [Cabergoline] | 5.7 |
| CN1C[C@H](C(=O)N[C@]2(C)O[C@@]3(O)[C@@H]4CCCN4C(=O)[C@H](Cc4ccccc4)N3C2=O)C[C@@H]2c3cccc4[nH]cc(c34)C[C@H]21 [Dihydroergotamine mesylate] | 2.38 |
| CC(C)C[C@H]1C(=O)N2CCC[C@H]2[C@]2(O)O[C@](NC(=O)[C@@H]3C=C4c5cccc6[nH]c(Br)c(c56)C[C@H]4N(C)C3)(C(C)C)C(=O)N12 [Bromocriptine mesylate] | -1.05 |
| CC(O)(CS(=O)(=O)c1ccc(F)cc1)C(=O)Nc1ccc(C#N)c(C(F)(F)F)c1 (stereo unspecified) [Bicalutamide] | -6.13 |
| COc1cc2c(cc1OC)C1CC(=O)C(CC(C)C)CN1CC2 (stereo unspecified) [Tetrabenazine] | 0.576 |
| N[C@@H]1C[C@H]1c1ccccc1 [Tranylcypromine hydrochloride] | -2.8 |
| Cc1cccc([C@H](C)c2c[nH]cn2)c1C [Dexmedetomidine hydrochloride] | -10.4 |
| CC[C@@H](C(N)=O)N1CCCC1=O [Levetiracetam] | -2 |
| CCN(C)C(=O)Oc1cccc([C@H](C)N(C)C)c1 [Rivastigmine tartrate] | 0.0925 |
